The values that follow come from the supplement of paper PMC6555819.

The test relates to VDR:RXRa (NR concentration 270 nM, RXRa partner concentration 90 nM). The test can be described thus: PBM binding z-score (relative to random genomic background probes); higher = stronger binding; sequences stand for … in GC…GCGATTGACAGCGTAGAATGAAGG
On the procedure: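 Protein-binding microarray (Agilent 4x180K custom design, double-stranded 60-nt probes: 5' GC cap, 34-nt variable region, 24-nt constant primer region; full probe sequence given). Purified or IVT nuclear receptor:RXRα heterodimers (3:1 NR:RXRα, mostly 270:90 nM) or homodimers were incubated for 1 h in PBS with 2% milk and no ligand, then detected with Alexa488 antibodies. Fluorescence from o1-orientation probes (~5 replicates averaged) was converted to z-scores against 500 random hg19 background probes. Variable regions are seed direct-repeat (DR0–DR5) sites, all their single-nucleotide variants and half-site ablations.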
TCAAATAGGTAAAAGGTGAAAGTCGGTGTGGTAA showed a PBM binding z-score of 1.79. As for TCGAGTAGGGTACCAATGGGGCATTCAGCTTTCT, the figure is -0.337; as for CCTTACGGGTCACGAGTTTATAGCACGACGAGCG, 5.73; as for CCTAGTTCGTCAAGGTCACACACGCTATAGGTAC, 6.46.

CGAACGACGGCATGAGTTGATAGCAAATGCCGAT yielded a PBM binding z-score of -0.72. For CGTCAAAGTTCAAGGTAACGTAGCAGAAAGCAGC, the PBM binding z-score was 3.6. Then GCTCGGAGGACAACGTCAGAGCTTTGTCCGTAGA, with -0.935; and GCGACTGGGGCAATGCAGGTTACCATAAGGTTGG, with -0.0726.

CTAGCAAGGTGAACAAGGTCGTTGATTACTATTC returned a PBM binding z-score of 6.05.

In turn, TGAATGAGGTTAAAGCTCAGGGAACGTGGCGTCG displayed a PBM binding z-score of 1.14. Take TCTCGGAGGACACGAAAGGTCAGAGCGCGACATC: the PBM binding z-score stood at 3.45. In turn, TCATATAGGCAAAAGGTGAAAGTCGGTGTGGTAA yielded a PBM binding z-score of 1.05.

With CCTTACGGGTCGCTCCAGGTTATAGCATCGGAGT, the PBM binding z-score came out at 1.1. Turning to TCTGCTAGGTCAGTTGGTAAGCTAACGAGCTGCC, the PBM binding z-score is -0.00155. With ACTAGTTGGTCAGCTTAGGTCACACACAATTCGG, the PBM binding z-score came to 1.82.

TTACCAAGGTGAAGGTCGTTGGTCCCTCTGTAGA yielded a PBM binding z-score of 0.994.

TCTTGTAGATCAAGGAGGTTAAGAAAGCCTGAGT gave a PBM binding z-score of 1.26. Take TCCTGTAGATCAAAGGTTAAGAAAGCCGAAGCCT: the PBM binding z-score turned out to be 1.44. As to TCTATTAGTCGATTAGGGCAACCGAAACAGCGGA, the PBM binding z-score is 0.568. Sequence TCGAGTAGGTTAGGGGCATTCAGAATGGCGTCGA returned a PBM binding z-score of 0.508. Consider CAAACTAGGTCAGGGTCAAAGTCGGTTTGTGCCA, for which the PBM binding z-score turned out to be 4.97. GTTGCTAGGTCAACTGATGGTCAGCTAAAGCTCG returned a PBM binding z-score of 2.05. In the case of GCTATTAGTGGAAAGGGCAACCGAATGATTCTCG, the PBM binding z-score is 0.104. Sequence ATTTCTAGGTAACAAGTTCAGTGAAAGAGAGGAC came in with a PBM binding z-score of 2.56. Sequence TCATATAGGTAAACAGGTGAAAGGCCGTAAGTTA gave a PBM binding z-score of 0.988. TCTATTAGTTAATTAGGGCAACCGAAACAGCGGA had a PBM binding z-score of 0.823. For the sequence AATACAGGGTCACTAGGCCAGGGTAGGTACGAAT, the PBM binding z-score is 4. As for TCTTGTAGATCAAGCAGGTTAGGAAAGCCTGAGT, the PBM binding z-score was 0.203. In the case of TCTATTAGTTGATTAGGGCAAGCGAAACAGCGGA, the PBM binding z-score worked out at 0.402.

Turning to CCGAGCAGGCCAATCTGGGTCACTCAAGGCTTGA, the PBM binding z-score is 0.157.

In turn, CCAGACAGGAGAGAAGGTAACTCAGCCTCGATTA yielded a PBM binding z-score of -0.312. For AGAAAGAGGGCAATGAGTTGATAGCACGGGTGGC, the PBM binding z-score turned out to be 5.59.

Sequence CCTCGGAGCACAACAGGAGGTCAGAGCTGCCAGA had a PBM binding z-score of 1.32. Then CCGTCTGGGGCAGAAAGGTTACCATACCATCCGG, with 0.809. In turn, GCCACTGGGGCAAAGCAGGTTACCATAAGGTTGG yielded a PBM binding z-score of -0.0502. With CCGACTGGGGCAAGGTTACCGTAACGCACAGCCA, the PBM binding z-score is -0.0549. With TCTTTTAGATCAACAGGAGGTTAAGAAAGATCGA, the PBM binding z-score was determined as 0.982. For CCTACTGGGCCAAAGGTCATGGATTCCAATGCTC, the PBM binding z-score is 4.85. Regarding CAAACTAGGTCATCCAGGACAGTGAATACATTGA, the PBM binding z-score came out at 4.58. Sequence ACAGACAAGTGAGTGAAGGTAACTCAGCTGGACG displayed a PBM binding z-score of -0.435.
